aSyn UTR inh – MLPCN primary screen, SNCA 5' untranslated region | inhibition, % (tested at 7.5 µM) | 300,000 tested, 0.82% active | alpha-synuclein 5'UTR reporter, inhibitor activity; in the data active = inhibition above about 60%;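 also: H4 neuroglioblastoma cells stably carrying SNCA 5'UTR luciferase fusion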
Mdm2-MdmX inh – human Mdm2/MdmX binding inhibition. SaOS-2 split-luciferase Mdm2/MdmX complementation, luminescence. O15151+Q00987. inhibition, % at 8 µM. 330,000 tested, 3% active;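 active = inhibition of at least 50% at 8 µM in the primary screen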
Target sequence (O15151 whole entry, looked up): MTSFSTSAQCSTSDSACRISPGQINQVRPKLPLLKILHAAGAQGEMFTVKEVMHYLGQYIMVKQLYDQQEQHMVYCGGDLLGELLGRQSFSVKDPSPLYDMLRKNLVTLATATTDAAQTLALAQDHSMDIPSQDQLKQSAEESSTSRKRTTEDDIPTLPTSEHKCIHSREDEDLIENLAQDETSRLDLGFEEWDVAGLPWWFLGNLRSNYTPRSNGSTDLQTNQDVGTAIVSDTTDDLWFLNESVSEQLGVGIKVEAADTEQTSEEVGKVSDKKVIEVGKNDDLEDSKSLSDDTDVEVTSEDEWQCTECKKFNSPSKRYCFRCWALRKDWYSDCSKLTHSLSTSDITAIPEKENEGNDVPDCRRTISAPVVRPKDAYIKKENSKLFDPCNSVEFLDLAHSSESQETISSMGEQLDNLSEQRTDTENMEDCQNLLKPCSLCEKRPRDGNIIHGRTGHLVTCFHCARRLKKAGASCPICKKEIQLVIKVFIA
Target sequence (Q00987 whole entry, looked up): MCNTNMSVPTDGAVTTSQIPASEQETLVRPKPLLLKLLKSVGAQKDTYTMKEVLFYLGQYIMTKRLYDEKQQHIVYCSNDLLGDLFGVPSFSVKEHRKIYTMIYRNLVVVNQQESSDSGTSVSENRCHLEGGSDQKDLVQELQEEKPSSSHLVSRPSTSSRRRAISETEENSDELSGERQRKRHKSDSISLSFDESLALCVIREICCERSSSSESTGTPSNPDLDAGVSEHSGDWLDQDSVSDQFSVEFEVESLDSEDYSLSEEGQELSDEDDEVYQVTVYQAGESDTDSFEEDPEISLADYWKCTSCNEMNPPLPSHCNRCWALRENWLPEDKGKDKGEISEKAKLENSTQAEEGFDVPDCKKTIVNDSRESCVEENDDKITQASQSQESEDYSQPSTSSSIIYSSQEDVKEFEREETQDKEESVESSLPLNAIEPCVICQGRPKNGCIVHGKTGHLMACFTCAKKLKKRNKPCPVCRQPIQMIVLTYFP
697 NFkB inh – inhibitors of the PMA/ionomycin-induced NF-kB reporter in 697 B cells. 697 B-cell NF-kB luciferase reporter, 16 h. inhibition, % at 4 µM. 330,000 tested, 0.33% active. AID 435022; in the data active = inhibition above about 35%
CSC inhib – blocks cancer stem cells. 300,000 tested, 1.1% active. inhibition, % at 7.5 µM. cancer stem cell-like cells viability, luminescence; in the data active = inhibition above about 75%; tested in HMLE shEcad cells
Jurkat NFkB inh – inhibitors of the PMA/ionomycin-induced NF-kB reporter in Jurkat cells | PMA/ionomycin-induced NF-kB luciferase reporter, luminescence | inhibition, % at 4 µM | 330,000 tested, 0.53% active; in the data active = inhibition above about 50%
Gli-Sufu block – antagonists of Gli-Sufu signaling | AID 588413 | inhibition, % at 5 µM | 340,000 tested, 0.74% active | Sufu-KO-LIGHT fibroblasts, Gli luciferase reporter luminescence;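 active = inhibition above about 55%, limit read from the data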
Mdm2-MdmX conf – confirmation of human Mdm2/MdmX interaction inhibitors | inhibition, % at 8 µM | AID 489028 | Mdm2-MdmX binding, luminescent assay | shares compounds with Mdm2-MdmX inh | 10,000 tested, 55% active; in the data active = inhibition above about 40%
FLuc counter – inhibits full-length luciferase, flagging false Mdm2/MdmX hits; shares compounds with Mdm2-MdmX inh; SaOS-2 full-length luciferase counterscreen, luminescence; 6,200 tested, 77% active; inhibition, % at 8 µM; AID 504607;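 active = mean inhibition at 8 µM reaching about 37%, which flags the compound as non-specific, limit read from the data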;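 also: p53-null SaOS-2 cells with luciferase driven by a doxycycline-inducible promoter; compound on cells about two nights before reading with doxycycline added after day one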
A number is an active result; . = inactive; ? = inconclusive; / = no result given. This is a sample that favours compounds with a hit; in the whole collection about 4.5% have one here.

SMILES | aSyn UTR inh | Mdm2-MdmX inh | 697 NFkB inh | CSC inhib | Jurkat NFkB inh | Gli-Sufu block | Mdm2-MdmX conf | FLuc counter
O=C(Cn1c(COc2ccccc2)nc2ccccc21)Nc1cc(Cl)ccc1Cl | . | 89.2 | . | . | . | . | 71.0 | 104.1
O=C(OCc1cccc(C(F)(F)F)c1)c1cc([N+](=O)[O-])ccc1N1CCOCC1 | . | . | . | . | . | . | / | /
CCOC(=O)c1ccc(NC(=O)c2nc[nH]c2C(=O)N[C@H](C)c2ccccc2)cc1 | . | 60.1 | . | . | . | . | . | /
CN1C(=O)C(O)(C2COC(C)(C)CC2=O)c2cc(Br)ccc21 (stereo not drawn) | . | 53 | . | . | . | . | . | /
Cc1ccc(C(=O)O/N=C(\N)c2ccc(Br)cc2)cc1 | . | 98 | . | . | . | . | . | /
Cc1nn(-c2ccccc2)c(C)c1/C=N/NC(=O)c1cc(-c2ccccc2)n[nH]1 | 82 | 59 | . | . | . | . | 63 | 79
COc1cccc(-c2nnc3sc(C4CCCCC4)nn23)c1 | . | 85 | . | . | . | . | 78 | .
CN(C)c1ccc(/C=C2\C(=N)N3N=C(CC(=O)N4CCCCC4)SC3=NC2=O)cc1 | . | . | . | . | . | . | / | /
COc1ccccc1-n1cc(CN2CCN(C3CCCCC3)C(CCO)C2)cn1 (stereo not drawn) | . | . | . | . | . | . | / | /
CCOC(=O)c1ccc(CNC(=O)c2cc(COc3ccccc3SC)on2)o1 | . | . | . | . | . | . | / | /
CCOC(=O)c1sc2nc(CSc3ccccc3Cl)[nH]c(=O)c2c1C | . | 52 | . | . | . | . | . | /
CCOC(=O)c1c(C)oc2ccc(O)c(CN(C)C)c12 | . | . | . | . | . | . | / | /
Fc1ccc(Nc2nc(NCc3ccco3)c3ccccc3n2)cc1 | . | 77 | . | 86 | . | . | . | /
CC(C)C[C@H](NC(=O)c1nc[nH]c1C(=O)N[C@@H](CCCCNC(=O)OC(C)(C)C)C(=O)OC(C)(C)C)C(=O)OC(C)(C)C | . | 73 | . | . | . | . | . | /
Cc1ccc(-c2csc3ncnc(NCCN4CCOCC4)c23)cc1 | . | 54 | . | . | . | . | . | /
CCNC(=S)N/N=C/c1ccc(OCC(=O)Nc2ccc(C)cc2)cc1 | . | . | . | . | . | . | / | /
CN(C)CCCOC(=O)COc1ccc(C(C)(C)C)cc1 | . | . | . | . | . | . | / | /
CCN(Cc1ccccc1)S(=O)(=O)c1ccc(C(=O)N(CCCN(C)C)c2nc3cc(OC)ccc3s2)cc1 | . | 50 | . | . | . | . | . | /
COc1ccccc1NC(=O)Nc1cc(NC(=O)Nc2ccccc2OC)c(C)nc1C | . | 56.2 | . | . | . | . | . | 60.6
COc1ccc(C(C(=O)NC2CCCC2)N(C(=O)c2snc(-c3ccc(F)cc3)c2N)c2cccc(F)c2)cc1 (stereo not drawn) | . | 62 | . | . | . | . | . | /
O=C1C=C(N2CCOCC2)c2ccccc2C1=O | 113.6 | 74.4 | . | . | . | . | . | /
O=C(CN1C(=O)c2ccccc2C1=O)N1CCN=C1c1ccccc1 | . | . | . | . | . | . | / | /
C=C(C)CSc1nnc([C@@H]2CCCN2C(=O)OC(C)(C)C)o1 | . | . | . | . | . | . | / | /
COc1ccc(N2CCN(S(=O)(=O)c3ccc(-c4cnc(C5CC5)o4)cc3)CC2)cc1 | . | . | . | . | . | . | / | /
Cc1ccc(CNC(=O)c2ccc3c(=O)n4c(-c5ccc(C)cc5)csc4nc3c2)cc1 | . | 56.9 | . | / | . | . | 44.0 | 89.8
SMILES | aSyn UTR inh | Mdm2-MdmX inh | 697 NFkB inh | CSC inhib | Jurkat NFkB inh | Gli-Sufu block | Mdm2-MdmX conf | FLuc counter
CCc1cccc(NC(=O)c2cc(S(=O)(=O)N(C)C)ccc2N2CCCC2)c1 | . | 52 | . | . | . | . | 50 | 51
COc1cccc(-c2cc(C(=O)Nc3ccc(N(C)C(C)=O)cc3)c3cc(Br)ccc3n2)c1 | . | 61.9 | . | . | . | . | . | /
CC(=O)c1c(C)[nH]c(C(=O)NNC(=O)c2ccc(Br)cc2)c1C | / | . | . | . | . | . | / | /
Oc1[nH]c2ccccc2c1N=NC(=S)N1CCOCC1 | . | 97 | . | . | . | 63 | 88 | .
O=C(Nc1cccc(Cl)c1)Nc1csc([N+](=O)[O-])c1 | . | 90 | . | ? | . | . | 87 | 39
O=C(CCl)NCc1c(Cl)cccc1-n1cccc1 | . | 56.0 | . | . | . | . | 40.9 | .
CN(C)c1ccc(/C=C2\SC(=O)N(CC(O)Cn3c4ccccc4c4ccccc43)C2=O)cc1 (stereo not drawn) | . | . | . | . | . | . | / | /
O=C(NCc1ccccc1)Nc1cccn(Cc2c(F)cccc2Cl)c1=O | . | 56 | . | . | . | . | 43 | 73
CCC(=O)N1c2ccccc2NC2=C(C(=O)CCC2)C1c1ccc(N(C)C)cc1 (stereo not drawn) | . | . | . | . | . | . | / | /
Clc1ccc(-c2nnc(Sc3nc4ccccc4o3)c3ccccc23)cc1 | . | 61 | . | . | . | . | . | /
CC(C)N1CCC2(CC1)N=C(c1ccc3c(c1)OCO3)CC(c1cc(Cl)ccc1O)N2 (stereo not drawn) | . | 70 | . | . | . | . | . | /
CC(Oc1ccc(Br)cc1)C(=O)Nc1ccncc1 (stereo not drawn) | . | . | . | . | . | . | / | /
COc1ccc2c(c1)O[C@@H](c1cccc(C(F)(F)F)c1)[C@H](O)C2=O | 62 | 55 | . | . | . | / | 60 | 36
Cc1ccc(C(=O)Nc2sc3c(c2C#N)CCCCC3)cc1C | . | . | . | . | . | . | / | /
CCn1c(SCC(=O)Nc2cccc(NC(C)=O)c2)nc2c([nH]c3ccccc32)c1=O | . | 78 | . | . | . | . | . | /
O=C(Nc1ccc(O)c2c(=O)cc(-c3ccccc3Cl)oc12)c1ccc(Cl)c(Cl)c1 | . | 65.8 | . | . | . | . | . | /
Cc1ccc(S(=O)(=O)N2c3ccccc3-c3c(ssc3=S)C2(C)C)cc1 | . | . | . | . | . | . | / | /

Screening data: PubChem, several laboratories
